Results: the supplement of paper PMC6089552
Among all 3,200 compounds or so, about 300 (9.4%) showed activity. What follows is part of a selection rich in actives, with near analogues and random picks from the rest.

Test system: A673/TR/shEF
Assay: cell viability (LOESS-normalised, relative to median of negative controls) (log2 ratio); higher = more viable cells (less compound effect), active = hit call of the paper (over 3 MAD below the median)
Settings: treatment time: 72 h
Procedure, shortened: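 A673/TR/shEF Ewing sarcoma cells (1,500 per well, 384-well plates) were grown with or without doxycycline to induce EWS-FLI1 shRNA knockdown, starting 24 h before compounds. Library compounds at two or more concentrations, with DMSO controls, were added for three days. Cell viability was read by CellTiter-Glo luminescence on an Envision reader, then LOESS-corrected per plate, divided by the median of negative controls and log2-transformed. Hits were wells at least three median absolute deviations from the median of all screened wells.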

[1] = 0.25 µM, library screen: screen1, EWS-FLI1 expression: high (no doxycycline)
[2] = 0.25 µM, library screen: screen1, EWS-FLI1 expression: low (doxycycline-induced shRNA knockdown)
[3] = 2.5 µM, library screen: screen1, EWS-FLI1 expression: high (no doxycycline)
[4] = 2.5 µM, library screen: screen1, EWS-FLI1 expression: low (doxycycline-induced shRNA knockdown)
[5] = 0.25 µM, library screen: screen2, EWS-FLI1 expression: high (no doxycycline)
[6] = 0.25 µM, library screen: screen2, EWS-FLI1 expression: low (doxycycline-induced shRNA knockdown)
[7] = 2.5 µM, library screen: screen2, EWS-FLI1 expression: high (no doxycycline)
[8] = 2.5 µM, library screen: screen2, EWS-FLI1 expression: low (doxycycline-induced shRNA knockdown)
[9] = 0.103 µM, library screen: screen3, EWS-FLI1 expression: high (no doxycycline)
[10] = 0.103 µM, library screen: screen3, EWS-FLI1 expression: low (doxycycline-induced shRNA knockdown)
[11] = 0.308 µM, library screen: screen3, EWS-FLI1 expression: high (no doxycycline)
[12] = 0.308 µM, library screen: screen3, EWS-FLI1 expression: low (doxycycline-induced shRNA knockdown)
[13] = 0.926 µM, library screen: screen3, EWS-FLI1 expression: high (no doxycycline)
[14] = 0.926 µM, library screen: screen3, EWS-FLI1 expression: low (doxycycline-induced shRNA knockdown)
[15] = 2.8 µM, library screen: screen3, EWS-FLI1 expression: high (no doxycycline)
[16] = 2.8 µM, library screen: screen3, EWS-FLI1 expression: low (doxycycline-induced shRNA knockdown)
[17] = 8.3 µM, library screen: screen3, EWS-FLI1 expression: high (no doxycycline)
[18] = 8.3 µM, library screen: screen3, EWS-FLI1 expression: low (doxycycline-induced shRNA knockdown)
[19] = 25 µM, library screen: screen3, EWS-FLI1 expression: high (no doxycycline)
[20] = 25 µM, library screen: screen3, EWS-FLI1 expression: low (doxycycline-induced shRNA knockdown)

Measured: cell viability (log2)

COC(=O)C(O)[C@H]1C(C)(C)[C@@H](OC(C)=O)[C@@H]2CC3=C4CC(=O)O[C@@H](c5ccoc5)[C@]4(C)CCC3[C@@]1(C)C2=O (stereo partly drawn)
inactive: [1] 0.11 | [2] 0.119 | [3] 0.15 | [4] 0.0885

CC(=O)O[C@H]1CC[C@@]2(C)C(=CC[C@H]3[C@@H]4CC[C@H]([C@H](C)CCCC(C)C)[C@@]4(C)CC[C@@H]32)C1
inactive: [1] 0.0694 | [2] 0.0487 | [3] 0.14 | [4] 0.0189

O=C(O)C1CC(C2CCCCN2)CN2CCCCC12 (stereo not drawn)
inactive: [1] 0.039 | [2] 0.0346 | [3] 0.146 | [4] 0.0208

CC(N)=NCCC[C@H](N)C(=O)O
inactive: [5] 0.0627 | [6] 0.0753 | [7] -0.0275 | [8] 0.0731

COc1ccccc1CNC(=O)CN(c1ccc(Cl)cc1)S(C)(=O)=O
inactive: [1] -0.0129 | [2] 0.0689 | [3] 0.0751 | [4] 0.0379

C=C1CCC(C2CC(=O)OC2=O)C(=O)CCC2C1CC2(C)C (stereo not drawn)
inactive: [1] 0.1 | [2] 0.128 | [3] 0.0855 | [4] 0.0593

Cc1nnc(SCC(=O)N2c3ccccc3-c3c(ssc3=S)C2(C)C)s1
inactive: [1] 0.0582 | [2] 0.0648 | [3] 0.115 | [4] 0.255

CC(C)=CCC/C(C)=C/C=C/C(C)=C/C=C/C(C)=C/C=C/C=C(C)/C=C/C=C(C)/C=C/C=C(\C)CCC=C(C)C
inactive: [1] 0.149 | [2] 0.105 | [3] 0.156 | [4] 0.123

CC(=O)O[C@@H]1CC2C(C)(C)C=CC(=O)[C@]2(C)C2CC[C@@]3(C)[C@H](c4ccoc4)OC(=O)C4OC43[C@@]21C (stereo partly drawn)
inactive: [1] 0.059 | [2] 0.0804 | [3] 0.118 | [4] 0.149

NC1(C(=O)O)CCCCC1
inactive: [5] 0.0492 | [6] 0.114 | [7] -0.0212 | [8] 0.0608

NC1(C(=O)O)CCCC1
inactive: [1] 0.102 | [2] 0.137 | [3] 0.134 | [4] 0.192

NC1(C(=O)O)CC1
active: [5] -0.141 | [6] -0.0707
inactive: [1] 0.064 | [2] 0.0956 | [3] 0.122 | [4] 0.0925 | [7] 0.123 | [8] 0.0434

CN(C)C(=O)/C(=C\c1cccc(Br)c1)NC(=O)c1ccccc1
inactive: [1] 0.0622 | [2] 0.0915 | [3] 0.179 | [4] 0.181

O=C(O)c1cc2c(Cl)cc(Cl)cc2[nH]1
inactive: [1] 0.105 | [2] 0.0244 | [3] 0.0763 | [4] 0.0336

NCC1OC(OC2C(N)CC(N)C(OC3OC(CO)C(O)C(N)C3O)C2O)C(N)C(O)C1O (stereo not drawn)
inactive: [1] 0.0483 | [2] 0.0336 | [3] 0.164 | [4] 0.0237

COc1cc([S+](C)[O-])ccc1-c1nc2ncccc2[nH]1 (stereo not drawn)
inactive: [1] 0.101 | [2] 0.00949 | [3] 0.131 | [4] 0.0599

C[S+]([O-])c1ccc(-c2nc(-c3ccc(F)cc3)c(-c3ccncc3)[nH]2)cc1 (stereo not drawn)
active: [3] -0.235 | 25 µM, library screen: screen1, EWS-FLI1 expression: high (no doxycycline) -0.108
inactive: 0.025 µM, library screen: screen1, EWS-FLI1 expression: low (doxycycline-induced shRNA knockdown) 0.136 | [1] 0.263 | [2] 0.121 | [4] 0.238 | 25 µM, library screen: screen1, EWS-FLI1 expression: low (doxycycline-induced shRNA knockdown) 0.274
0.29: 0.025 µM, library screen: screen1, EWS-FLI1 expression: high (no doxycycline)

C/C1=C\CC(C)(C)/C=C\CC2(C)OC2CC1 (stereo not drawn)
inactive: [1] 0.0693 | [2] 0.00465 | [3] 0.118 | [4] 0.162

CC(C)CCC[C@@H](C)[C@H]1CC[C@H]2C3=CC[C@H]4C[C@@H](O)CC[C@]4(C)[C@H]3CC[C@]12C
inactive: [1] -0.0717 | [2] -0.021 | [3] 0.0758 | [4] 0.0695

C[C@H]1COC2=C1C(=O)C(=O)c1c2ccc2c1CCCC2(C)C
active: [19] -0.196 | [20] -0.308
inactive: [9] 0.0338 | [10] 0.0754 | [11] 0.0526 | [12] 0.0683 | [13] 0.0196 | [14] 0.0264 | [15] -0.0315 | [16] -0.0274 | [17] 0.0932 | [18] -0.035

CCN1CCC[C@H]1CNC(=O)c1c(OC)ccc(I)c1O
inactive: [5] 0.251 | [6] 0.174 | [7] 0.0364 | [8] 0.15

Cc1ccsc1C=C1SC(=S)N(CC(=O)O)C1=O
inactive: [1] 0.0973 | [2] 0.0799 | [3] 0.133 | [4] 0.152

C=CCN1C(=O)/C(=C2\SC(=S)N(c3c(C)n(C)n(-c4ccccc4)c3=O)C2=O)c2ccccc21
inactive: [1] -0.0187 | [2] -0.00404 | [3] 0.0713 | [4] -0.0309

OCC(O)C1NCC(O)C1O (stereo not drawn)
inactive: [5] 0.0417 | [6] 0.103 | [7] 0.000766 | [8] 0.0189

Cc1cc(N)c2ccccc2[n+]1CCCCCCCCCC[n+]1c(C)cc(N)c2ccccc21
inactive: [1] 0.139 | [2] 0.0436 | [5] 0.122 | [6] 0.0489
active: [3] -1.46 | [4] -0.54 | [7] -0.865 | [8] -0.463

CC[C@H]1C(=O)OC[C@@H]1Cc1cccn1C
inactive: [1] 0.154 | [2] 0.0128 | [3] 0.143 | [4] 0.0953

CC12CCCC(O)(C1)C1CC(C)(C)C1CC2 (stereo not drawn)
inactive: [1] 0.066 | [2] -0.02 | [3] 0.0972 | [4] 0.0732

Oc1ccc([C@@H]2Oc3ccc(O)cc3[C@@H]3CCC[C@@H]32)cc1
inactive: [9] -0.0128 | [10] 0.0648 | [11] -0.0264 | [12] -0.0313 | [13] -0.0384 | [14] 0.0122 | [15] -0.0259 | [16] 0.00446 | [17] -0.0456 | [18] 0.0022 | [20] -0.0464
active: [19] -0.181

Oc1ccc([C@H]2Oc3cc(O)cc(O)c3C[C@H]2O)cc1
inactive: [1] 0.0303 | [2] -0.000667 | [3] 0.0839 | [4] -0.00856

Oc1ccc2c(c1)OC[C@H]1c3cc4c(cc3O[C@@H]21)OCO4
inactive: [1] 0.0543 | [2] -0.104 | [3] 0.119 | [4] 0.0894
